# Measured values reported in the supplement of paper PMC8728848.
# This is one part of a sample in which the strongest signals are shown more often than they occur.
# B1: EULS2 M3 (Oryza sativa) (protein)
# chain: MVYCRANPNYAMTARNGAVVLAPANPKDEYQHWIKDMRWSTSIKDEEGYPAFALVNKATGQAIKHSLGQSHPVRLVPYNPEVMDESVLWTESRDVGNGFRCIRMVNNIYLNFDAFHGDKYHGGVRDGTDIVLWKLCEGDSLRWKIQPYYILEQKLISEEDLNSAVDHHHHHH
# Key:
# Experiment in all cases: glycan array binding signal (z-score within array); higher = stronger binding
# Conditions in all cases: glycan notation: IUPAC condensed, linker removed
# [1] = target: Fuc(a1-2)Gal(b1-4)GlcNAc(b1-3)Gal(b1-4)GlcNAc
# In short: (§1)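 From the Consortium for Functional Glycomics database, 3228 arrays were curated, keeping only those whose protein sequence was available. Binding is given as a within-array Z-score averaged across arrays sharing a protein sequence and across linkers. Negative Z-scores can be read as non-binding.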
# [2] = target: Fuc(a1-2)Gal(b1-4)GlcNAc(b1-3)Gal(b1-4)GlcNAc(b1-2)Man(a1-3)[Fuc(a1-2)Gal(b1-4)GlcNAc(b1-3)Gal(b1-4)GlcNAc(b1-2)Man(a1-6)]Man(b1-4)GlcNAc(b1-4)GlcNAc
# In short: as §1
# [3] = target: Fuc(a1-2)[Gal(a1-3)]Gal(b1-3)GlcNAc
# In short: as §1
# [4] = target: Fuc(a1-3)[Gal3S(b1-4)]Glc
# In short: as §1
# Gal(a1-3)Gal(b1-3)GlcNAc = target: Gal(a1-3)Gal(b1-3)GlcNAc
# In short: as §1
# Gal(a1-3)Gal(b1-4)Glc = target: Gal(a1-3)Gal(b1-4)Glc
# In short: as §1
# [5] = target: Gal(a1-3)Gal(b1-4)GlcNAc(b1-6)GalNAc
# In short: as §1
# [6] = target: Gal(b1-3)GlcNAc(a1-3)Gal(b1-4)GlcNAc
# In short: as §1
# [7] = target: Gal(b1-3)GlcNAc(b1-3)Gal(b1-4)GlcNAc(b1-3)Gal(b1-4)GlcNAc(b1-2)[Gal(b1-3)GlcNAc(b1-3)Gal(b1-4)GlcNAc(b1-3)Gal(b1-4)GlcNAc(b1-6)]Man(a1-6)[Gal(b1-3)GlcNAc(b1-3)Gal(b1-4)GlcNAc(b1-3)Gal(b1-4)GlcNAc(b1-2)Man(a1-3)]Man(b1-4)GlcNAc(b1-4)[Fuc(a1-6)]GlcNAc
# In short: as §1
# [8] = target: Gal(b1-3)[Fuc(a1-4)]GlcNAc(b1-2)Man
# In short: as §1
# [9] = target: Gal(b1-3)[Fuc(a1-4)]GlcNAc(b1-3)Gal(b1-3)[Fuc(a1-4)]GlcNAc
# In short: as §1
# [10] = target: Gal(b1-4)GalNAc(a1-3)[Fuc(a1-2)]Gal(b1-4)GlcNAc
# In short: as §1
# [11] = target: Gal(b1-4)GalNAc(b1-3)[Fuc(a1-2)]Gal(b1-4)GlcNAc
# In short: as §1
# [12] = target: Gal(b1-4)GlcNAc(b1-3)Gal(b1-4)GlcNAc(b1-3)Gal(b1-4)GlcNAc(b1-3)Gal(b1-4)GlcNAc(b1-2)[Gal(b1-4)GlcNAc(b1-3)Gal(b1-4)GlcNAc(b1-3)Gal(b1-4)GlcNAc(b1-3)Gal(b1-4)GlcNAc(b1-6)]Man(a1-6)[Gal(b1-4)GlcNAc(b1-3)Gal(b1-4)GlcNAc(b1-3)Gal(b1-4)GlcNAc(b1-3)Gal(b1-4)GlcNAc(b1-2)Man(a1-3)]Man(b1-4)GlcNAc(b1-4)[Fuc(a1-6)]GlcNAc
# In short: as §1
# [13] = target: Gal(b1-4)GlcNAc(b1-3)Gal(b1-4)GlcNAc(b1-3)[Gal(b1-4)GlcNAc(b1-3)Gal(b1-4)GlcNAc(b1-6)]GalNAc
# In short: as §1
# [14] = target: Gal3S(b1-4)[Fuc(a1-3)]GlcNAc6S
# In short: as §1
# GalNAc(b1-3)Gal = target: GalNAc(b1-3)Gal
# In short: as §1
# GalNAc(b1-4)Gal(b1-4)Glc = target: GalNAc(b1-4)Gal(b1-4)Glc
# In short: as §1
# [15] = target: GalNAc3S(b1-4)[Fuc(a1-3)]GlcNAc
# In short: as §1
# GalNAc4S6S(b1-4)GlcNAc = target: GalNAc4S6S(b1-4)GlcNAc
# In short: as §1
# Glc(a1-4)Glc = target: Glc(a1-4)Glc
# In short: as §1
# [16] = target: Glc(a1-6)Glc(a1-6)Glc(a1-6)Glc
# In short: as §1
# [17] = target: GlcNAc(a1-3)Gal(b1-4)GlcNAc
# In short: as §1
# [18] = target: GlcNAc(a1-4)Gal(b1-4)GlcNAc(b1-3)Gal(b1-4)GlcNAc(b1-3)Gal(b1-4)GlcNAc
# In short: as §1
# [19] = target: GlcNAc(b1-3)Gal(b1-4)GlcNAc(b1-2)Man(a1-3)[GlcNAc(b1-3)Gal(b1-4)GlcNAc(b1-2)Man(a1-6)]Man(b1-4)GlcNAc(b1-4)GlcNAc
# In short: as §1
# [20] = target: GlcNAc(b1-3)Gal(b1-4)GlcNAc(b1-2)[GlcNAc(b1-3)Gal(b1-4)GlcNAc(b1-6)]Man(a1-6)[GlcNAc(b1-3)Gal(b1-4)GlcNAc(b1-2)Man(a1-3)]Man(b1-4)GlcNAc(b1-4)GlcNAc
# In short: as §1
# [21] = target: GlcNAc(b1-3)Gal(b1-4)GlcNAc(b1-3)Gal(b1-4)GlcNAc(b1-3)Gal(b1-4)GlcNAc(b1-2)[GlcNAc(b1-3)Gal(b1-4)GlcNAc(b1-3)Gal(b1-4)GlcNAc(b1-3)Gal(b1-4)GlcNAc(b1-6)]Man(a1-6)[GlcNAc(b1-3)Gal(b1-4)GlcNAc(b1-3)Gal(b1-4)GlcNAc(b1-3)Gal(b1-4)GlcNAc(b1-2)Man(a1-3)]Man(b1-4)GlcNAc(b1-4)[Fuc(a1-6)]GlcNAc
# In short: as §1
# [22] = target: GlcNAc(b1-4)GlcNAc(b1-4)GlcNAc
# In short: as §1
# [23] = target: GlcNAc(b1-4)GlcNAc(b1-4)GlcNAc(b1-4)GlcNAc(b1-4)GlcNAc(b1-4)GlcNAc
# In short: as §1
# [24] = target: GlcNAc(b1-6)Gal(b1-4)GlcNAc
# In short: as §1
binder,measurement,setting,value
B1,glycan array binding signal (z-score),[1],0.227
same,glycan array binding signal (z-score),[2],0.177
same,glycan array binding signal (z-score),[3],1.44
same,glycan array binding signal (z-score),[4],0.485
same,glycan array binding signal (z-score),Gal(a1-3)Gal(b1-3)GlcNAc,8.25
same,glycan array binding signal (z-score),Gal(a1-3)Gal(b1-4)Glc,0.227
same,glycan array binding signal (z-score),[5],-0.929
same,glycan array binding signal (z-score),[6],2.02
same,glycan array binding signal (z-score),[7],1.66
same,glycan array binding signal (z-score),[8],1.17
same,glycan array binding signal (z-score),[9],2.13
same,glycan array binding signal (z-score),[10],-0.34
same,glycan array binding signal (z-score),[11],-0.158
same,glycan array binding signal (z-score),[12],0.461
same,glycan array binding signal (z-score),[13],0.234
same,glycan array binding signal (z-score),[14],2.11
same,glycan array binding signal (z-score),GalNAc(b1-3)Gal,2.46
same,glycan array binding signal (z-score),GalNAc(b1-4)Gal(b1-4)Glc,0.053
same,glycan array binding signal (z-score),[15],-0.623
same,glycan array binding signal (z-score),GalNAc4S6S(b1-4)GlcNAc,0.056
same,glycan array binding signal (z-score),Glc(a1-4)Glc,0.668
same,glycan array binding signal (z-score),[16],1.67
same,glycan array binding signal (z-score),[17],-0.405
same,glycan array binding signal (z-score),[18],-0.139
same,glycan array binding signal (z-score),[19],-0.171
same,glycan array binding signal (z-score),[20],0.562
same,glycan array binding signal (z-score),[21],0.306
same,glycan array binding signal (z-score),[22],-0.413
same,glycan array binding signal (z-score),[23],-0.977
same,glycan array binding signal (z-score),[24],1.64
